The results in this text go back to PubChem BioAssay AID1159580 (chemical genetic matrix, 2015).

Each structure is given as a SMILES string. Screen size: about 5,500 compounds; about 2,000 (36%) were called active. Inconclusive results (about 18%) are left out. Some of the results follow. Unmarked numbers belong to inactive results. Cut-off read from the data, not from the text of the source: active = normalized growth mostly below about 0.91 (no sharp cut-off); inconclusive = no clear call, values can overlap the other calls; inactive = mostly above about 0.92.

A short description of this assay: chemical genetic growth profiling, strain panel (AID 1159580).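 Note: tested at 20 µM; growth read once vehicle control cultures reached saturation at 30 °C; 1 = growth at the plate median or of vehicle wells; lower values mean less growth of the strain.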 The note with it: growth OD.
Setting [1] is: S. cerevisiae deletion strains, locus YHR030C, strain SLT2, active compounds read low.

Regarding `c1cncc(C2=NCCC2)c1`, the normalized growth is 1.02 under setting [1]; 1.01 (S. cerevisiae deletion strains, locus YHR079C, strain IRE1, active compounds read low); 1.02 (S. cerevisiae deletion strains, locus YJL095W, strain BCK1, active compounds read low); 0.938 (S. cerevisiae deletion strains, locus YJR066W, strain TOR1, active compounds read low); 0.905 (S. cerevisiae deletion strains, locus YLR113W, strain HOG1, active compounds read low); 0.952 (S. cerevisiae deletion strains, locus YNL183C, strain NPR1, active compounds read low). Besides, the normalized growth was 1.01 (S. cerevisiae deletion strains, locus YOR231W, strain MKK1, active compounds read low) and 0.99 (S. cerevisiae deletion strains, locus YPL256C, strain CLN2, active compounds read low).
Take `c1ccc(-c2csc(-c3cccnc3)n2)cc1`: the normalized growth (S. cerevisiae deletion strains, locus YAL013W, strain DEP1, active compounds read low) was 0.872 (active); the normalized growth (S. cerevisiae deletion strains, locus YBR229C, strain ROT2, active compounds read low) was 0.886 (active); the normalized growth (S. cerevisiae deletion strains, locus YCL061C, strain MRC1, active compounds read low) was 0.853 (active); the normalized growth (S. cerevisiae deletion strains, locus YDL101C, strain DUN1, active compounds read low) was 0.912; the normalized growth (S. cerevisiae deletion strains, locus YDL134C, strain PPH21, active compounds read low) is 0.954; the normalized growth (S. cerevisiae deletion strains, locus YDR150W, strain NUM1, active compounds read low) is 0.946. For the same molecule, the normalized growth was 0.793 (active) (S. cerevisiae deletion strains, locus YEL061C, strain CIN8, active compounds read low); 0.9 (active) (S. cerevisiae deletion strains, locus YGR078C, strain PAC10, active compounds read low); 0.132 (active) under setting [1]; 0.938 (S. cerevisiae deletion strains, locus YHR087W, strain rtc3, active compounds read low); 0.935 (S. cerevisiae deletion strains, locus YJR043C, strain POL32, active compounds read low); 0.855 (active) (S. cerevisiae deletion strains, locus YJR075W, strain HOC1, active compounds read low). The normalized growth was 0.853 (active) (S. cerevisiae deletion strains, locus YKL190W, strain CNB1, active compounds read low); 0.557 (active) (S. cerevisiae deletion strains, locus YLR039C, strain RIC1, active compounds read low); 0.908 (active) (S. cerevisiae deletion strains, locus YLR058C, strain SHM2 (second series), active compounds read low); 0.275 (active) (S. cerevisiae deletion strains, locus YLR085C, strain ARP6, active compounds read low); 0.432 (active) (S. cerevisiae deletion strains, locus YLR262C, strain YPT6, active compounds read low); 0.772 (active) (S. cerevisiae deletion strains, locus YML094W, strain GIM5, active compounds read low). The normalized growth is 0.892 (active) (S. cerevisiae deletion strains, locus YMR219W, strain ESC1, active compounds read low); 0.873 (active) (S. cerevisiae deletion strains, locus YMR263W, strain SAP30, active compounds read low); 0.887 (active) (S. cerevisiae deletion strains, locus YNL153C, strain GIM3, active compounds read low); 0.74 (active) (S. cerevisiae deletion strains, locus YNL298W, strain CLA4 (second series), active compounds read low); 0.94 (active) (S. cerevisiae deletion strains, locus YNL322C, strain KRE1, active compounds read low); 0.857 (active) (S. cerevisiae deletion strains, locus YNR030W, strain Alg12, active compounds read low). Further, the normalized growth was 0.717 (active) (S. cerevisiae deletion strains, locus YPL055C, strain LGE1, active compounds read low); 0.855 (active) (S. cerevisiae deletion strains, locus YPL241C, strain CIN2, active compounds read low); 0.377 (active) (S. cerevisiae deletion strains, locus YPR135W, strain CTF4, active compounds read low); 0.949 (S. cerevisiae strains, strain wild type, active compounds read low).
